Assay results: PubChem BioAssay AID1159580 (chemical genetic matrix, 2015)
“And” between values parts separate entries of the source, which are not always exact repeats. Equal entries are not always repeated. Among all 5,500 compounds or so, about 2,000 (36%) were called active. Another 18% or so got no clear call; they are omitted. Cut-off read from the data, not from the text of the source: active = normalized growth mostly below about 0.91 (no sharp cut-off); inconclusive = no clear call, values can overlap the other calls; inactive = mostly above about 0.92. The list shows a part of the results.

Assay: chemical genetic growth profiling, strain panel (AID 1159580);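 note: tested at 20 µM; growth read once vehicle control cultures reached saturation at 30 °C; 1 = growth at the plate median or of vehicle wells; lower values mean less growth of the strain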
Settings: S. cerevisiae deletion strains, growth OD

Measured: normalized growth

O=S(=O)(O)CCS
inactive: locus YAL013W, strain DEP1, stronger effect = lower value 1.01 | locus YAL021C, strain ccr4, stronger effect = lower value 0.983 | locus YAL026C, strain drs2, stronger effect = lower value 1 | locus YAL030W, strain snc1, stronger effect = lower value 0.993 | locus YBL061C, strain skt5, stronger effect = lower value 0.966 | locus YBR009C, strain hhf1, stronger effect = lower value 1.01 | locus YBR021W, strain FUR4, stronger effect = lower value 1.01 | locus YBR023C, strain chs3, stronger effect = lower value 0.989 | locus YBR171W, strain sec66, stronger effect = lower value 0.976 | locus YBR229C, strain ROT2, stronger effect = lower value 1.01 | locus YBR231C, strain swc5, stronger effect = lower value 1.01 | locus YBR279W, strain paf1, stronger effect = lower value 0.986 | locus YCL016C, strain dcc1, stronger effect = lower value 0.976 | locus YCL029C, strain bik1, stronger effect = lower value 0.993 | locus YCL069W, strain vba3, stronger effect = lower value 0.979 | locus YCR088W, strain abp1, stronger effect = lower value 0.985 | locus YDL005C, strain med2, stronger effect = lower value 0.949 | locus YDL035C, strain GPR1, stronger effect = lower value 1.02 | locus YDL040C, strain nat1, stronger effect = lower value 0.999 | locus YDL074C, strain BRE1, stronger effect = lower value 1.05 | locus YDL101C, strain DUN1, stronger effect = lower value 1.02 | locus YDL134C, strain PPH21, stronger effect = lower value 1.01 | locus YDL185W, strain tfp1, stronger effect = lower value 0.985 | locus YDL192W, strain arf1, stronger effect = lower value 0.99 | locus YDR001C, strain nth1, stronger effect = lower value 0.99 | locus YDR069C, strain doa4, stronger effect = lower value 0.992 | locus YDR101C, strain arx1, stronger effect = lower value 1.02 | locus YDR137W, strain rgp1, stronger effect = lower value 0.984 | locus YDR150W, strain NUM1, stronger effect = lower value 1.01 | locus YDR159W, strain sac3, stronger effect = lower value 0.977 | locus YDR162C, strain NBP2, stronger effect = lower value 1.01 | locus YDR195W, strain ref2 0.988 | locus YDR297W, strain sur2, stronger effect = lower value 0.989 | locus YDR318W, strain mcm21, stronger effect = lower value 0.991 | locus YDR334W, strain swr1, stronger effect = lower value 0.982 | locus YDR335W, strain msn5, stronger effect = lower value 0.981 | locus YDR388W, stronger effect = lower value 0.978 | locus YDR392W, strain spt3, stronger effect = lower value 0.928 | locus YDR502C, strain sam2, stronger effect = lower value 0.995 | locus YEL003W, strain gim4, stronger effect = lower value 0.998 | locus YEL037C, strain rad23, stronger effect = lower value 0.985 | locus YEL061C, strain CIN8 (second series), stronger effect = lower value 1.01 | locus YEL061C, strain CIN8, stronger effect = lower value 1.01 | locus YER015W, strain faa2, stronger effect = lower value 0.998 | locus YER016W, strain bim1, stronger effect = lower value 0.945 | locus YER110C, stronger effect = lower value 0.987 | locus YER111C, strain swi4, stronger effect = lower value 0.981 | locus YER155C, strain BEM2 (second series), stronger effect = lower value 1 | locus YER155C, strain BEM2, stronger effect = lower value 1.01 | locus YER167W, strain BCK2, stronger effect = lower value 0.996 | locus YFR010W, strain ubp6, stronger effect = lower value 1.01 | locus YGL078C, strain dbp3, stronger effect = lower value 0.976 | locus YGL086W, strain mad1, stronger effect = lower value 0.997 | locus YGL167C, strain pmr1, stronger effect = lower value 0.985 | locus YGL173C, strain kem1, stronger effect = lower value 0.998 | locus YGL227W, strain vid30, stronger effect = lower value 0.979 | locus YGL240W, strain doc1, stronger effect = lower value 1.01 | locus YGL248W, strain PDE1, stronger effect = lower value 1.03 | locus YGL253W, strain hxk2, stronger effect = lower value 0.986 | locus YGR135W, strain pre9, stronger effect = lower value 0.997 | locus YGR252W, strain gcn5, stronger effect = lower value 0.936 | locus YHR013C, strain ard1, stronger effect = lower value 0.927 | locus YHR027C, strain rpn1, stronger effect = lower value 1.01 | locus YHR030C, strain SLT2, stronger effect = lower value 1.01 and 0.989 | locus YHR079C, strain IRE1 (second series), stronger effect = lower value 0.989 | locus YHR079C, strain IRE1, stronger effect = lower value 0.991 | locus YHR094C, strain hxt1, stronger effect = lower value 0.991 | locus YHR129C, strain ARP1, stronger effect = lower value 1.01 | locus YHR142W, strain chs7, stronger effect = lower value 0.968 | locus YHR200W, strain rpn10, stronger effect = lower value 0.999 | locus YIL066C, strain RNR3, stronger effect = lower value 1.02 | locus YIL073C, strain SPO22, stronger effect = lower value 0.965 | locus YIL125W, strain kgd1, stronger effect = lower value 0.981 | locus YIR030C, strain dcg1, stronger effect = lower value 0.999 | locus YJL092W, strain hpr5, stronger effect = lower value 0.997 | locus YJL095W, strain BCK1 (second series), stronger effect = lower value 0.971 | locus YJL095W, strain BCK1, stronger effect = lower value 1.03 and 0.974 | locus YJL115W, strain asf1, stronger effect = lower value 0.983 | locus YJL129C, strain trk1, stronger effect = lower value 0.946 | locus YJL134W, strain LCB3, stronger effect = lower value 1.01 | locus YJL154C, strain vps35, stronger effect = lower value 0.97 | locus YJL164C, strain tpk1, stronger effect = lower value 0.991 | locus YJL166W, strain qcr8, stronger effect = lower value 1 | locus YJL168C, strain set2, stronger effect = lower value 0.992 | locus YJL187C, strain SWE1 (second series), stronger effect = lower value 1.03 | locus YJL187C, strain SWE1, stronger effect = lower value 0.986 | locus YJR043C, strain POL32, stronger effect = lower value 1.01 | locus YJR066W, strain TOR1, stronger effect = lower value 0.961
